High-throughput results (PubChem)
Shown are actives, neighbours in structure and some others; about 4.1% of the full set was active somewhere.
Gli-Sufu antag: Gli-Sufu pathway antagonists, primary screen, luciferase luminescence, Sufu-KO-LIGHT cells, uHTS | Sufu-KO-LIGHT fibroblasts, Gli luciferase reporter luminescence | inhibition, % at 5 µM | actives 0.74% (n = 340,000) | AID 588413, 2011;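 active = inhibition above about 55%, limit read from the data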;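 also: 0% = DMSO-treated cells and 100% = wells with medium but no cells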
Mdm2-MdmX inh: inhibitors of human Mdm2-MdmX association, primary screen, cell-based, luminescence, split luciferase, SaOS-2, uHTS | AID 485346, 2010 | Protein Mdm4 (Homo sapiens) + E3 ubiquitin-protein ligase Mdm2 (Homo sapiens), … | SaOS-2 split-luciferase Mdm2/MdmX complementation | actives 3% (n = 330,000) | inhibition, % at 8 µM;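 active = inhibition of at least 50% at 8 µM in the primary screen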
Jurkat NFkB inh: inhibitors of induced NF-kB luciferase reporter, primary screen, TCR NF-kB activation inhibitor project, cell-based, luminescence, uHTS; Jurkat, PMA/ionomycin-induced NF-kB luciferase reporter; AID 435003, 2010; actives 0.53% (n = 330,000); inhibition, % at 4 µM; in the data active = inhibition above about 50%
697 NFkB inh: inhibitors of PMA/ionomycin-induced NF-kB reporter, 697 cells, primary screen, B-cell NF-kB inhibitor project, cell-based, luminescence, uHTS | inhibition, % at 4 µM | actives 0.33% (n = 330,000) | 697 B-cell NF-kB luciferase reporter, 16 h; in the data active = inhibition above about 35%
KLF5 inh: KLF5 expression inhibitors, primary screen, DLD-1 cells, luminescence; inhibition, % at 5 µM; DLD-1 KLF5 promoter-luciferase reporter; AID 1700, 2009; actives 0.23% (n = 290,000);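 active = inhibition above a per-plate limit of that plate's mean compound inhibition plus 3 SD, cut at about 60% in these data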;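 also: 0% = DMSO wells and 100% = LY294002 at 200 µM; higher means less KLF5 promoter-driven luciferase light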
aSyn UTR inh: MLPCN primary screen, SNCA 5' untranslated region | alpha-synuclein 5'UTR reporter, inhibitor activity | inhibition, % (tested at 7.5 µM) | actives 0.82% (n = 300,000); in the data active = inhibition above about 60%;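 also: H4 neuroglioblastoma cells stably carrying SNCA 5'UTR luciferase fusion; 0% = DMSO wells and 100% = positive control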
Mdm2 MdmX conf: Mdm2-MdmX complex disruptors, retested hits, confirmation, luminescence, single concentration. shares compounds with Mdm2-MdmX inh. Mdm2-MdmX binding, luminescent assay. inhibition, % at 8 µM. actives 55% (n = 10,000); in the data active = inhibition above about 40%
Full FLuc ctr: full-length luciferase signal inhibition, confirmation, counter-screen for Mdm2/MdmX interaction inhibitor project, cell-based, single concentration, SaOS-2. shares compounds with Mdm2-MdmX inh. SaOS-2 full-length luciferase counterscreen, luminescence. inhibition, % at 8 µM. actives 77% (n = 6,200). AID 504607, 2011;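 active = mean inhibition at 8 µM reaching about 37%, which flags the compound as non-specific, limit read from the data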;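 also: p53-null SaOS-2 cells with luciferase driven by a doxycycline-inducible promoter; compound on cells about two nights before reading with doxycycline added after day one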
* marks the source's active call; other numbers are inactive results; ? = inconclusive; . = not tested or not shown.

SMILES	Gli-Sufu antag	Mdm2-MdmX inh	Jurkat NFkB inh	697 NFkB inh	KLF5 inh	aSyn UTR inh	Mdm2 MdmX conf	Full FLuc ctr
COC(=O)C1=C(c2ccc(OC(F)(F)F)cc2)C[C@@H]2CC[C@H]1N2C(=O)NC(C)C	-4	-8	15	17	.	.	.	.
N#Cc1ccc(NC(=O)CN2C(=O)NC3(CCCCCCC3)C2=O)cc1Cl	-7	-7	-1	8	.	.	.	.
CCCCCCCCn1sccc1=O	33	80*	-3	11	.	.	-2	.
COc1ccccc1NP1(=O)OCC(C)([N+](=O)[O-])CO1 (stereo not given)	0	.	.	.	.	.	.	.
COc1ccc2c(c1OC)CN1CCc3cc4c(cc3[C@H]1C2)OCO4	40	2	4	-17	.	.	.	.
O=c1[nH]c(=O)n(CCc2ccccc2)c(O)c1C=NC1CC1	5	18	-4	19	-29	-7	.	.
CC(C)CCNC(=O)c1c(N)n(Cc2ccc3c(c2)OCO3)c2nc3ccccc3nc12	0	24	-7	4	1	-1	.	.
COC(=O)C1=C(c2ccc(F)cc2OCc2ccccc2)C[C@@H]2CC[C@H]1N2C(=O)N1CCC(O)(c2ccc(Cl)cc2)CC1	12	69*	-5	-1	.	.	29	.
O=C1C(=O)N(c2ccccc2)P(=O)(N(CCCl)CCCl)N1c1ccccc1	-15	.	.	.	.	.	.	.
NC(N)=N/N=C/c1ccc(N2CCOCC2)cc1	12	39	49	8	4	-21	.	.
O=C1NC(=O)C(CCc2ccncc2)(Cc2cccc(Cl)c2Cl)C(=O)N1c1ccc(Br)cc1 (stereo not given)	33	58*	36	-46	33	?	54*	43*
CC1([N+](=O)[O-])COP(=O)(Nc2ccc(Cl)cc2)OC1 (stereo not given)	-1	.	.	.	.	.	.	.
CC(=O)O[C@@H]1/C=C/[C@](C)(O)C[C@@H](C)C/C=C/[C@H]2[C@H](O)C(C)=C(C)[C@H]3[C@H](Cc4ccccc4)NC(=O)[C@@]123	23	72*	-6	29	.	117*	74*	49*
COc1ccc(/C=C/C(=O)c2c(O)n(CCC3=CCCCC3)c(=O)[nH]c2=O)cc1	-1	53*	2	0	-26	-54	26	.
Clc1ccc(C(c2ccc(Cl)cc2)n2cc[n+](CC(OCc3ccc(Cl)cc3Cl)c3ccc(Cl)cc3Cl)c2)cc1 (stereo not given)	26	100*	17	19	.	.	70*	29
CC(Cc1ccccc1)NC(=O)Cc1ccc([N+](=O)[O-])cc1 (stereo not given)	5	-21	-12	-36	-11	2	.	.
C=CCCC1(CC(C)C)C(=O)NC(=S)NC1=O	-15	.	.	.	.	.	.	.
COC(=O)c1ccc(NC(=O)CSc2nc3ccc(N4C(=O)C5C6C=CC(C6)C5C4=O)cc3s2)cc1 (stereo not given)	18	69*	3	-21	-10	-12	23	.
N=c1c[n+](CC23CC4CC(CC(C4)C2)C3)[n-]o1	6	1	5	7	5	16	.	.
C=C1C(C)C2C(Cc3ccccc3)NC(=O)C23C(OC(C)=O)C=CC(C)(O)CC(C)CC=CC3C1O (stereo not given)	30	.	.	.	.	.	.	.
C#C[C@]1(O)CC[C@H]2[C@@H]3CCC4=Cc5nc6nc7ccccc7n6cc5C[C@]4(C)[C@H]3CC[C@@]21C	-12	55*	22	-29	.	.	2	.
COc1cc(/C=C/c2nc3ccccc3c(=O)n2-c2ccc(O)cc2)ccc1O	24	77*	-7	13	-18	12	46*	95*
CC(=O)NC(Cc1ccc(N(CCCl)CCCl)cc1)C(=O)NC(C(=O)O)C(C)C (stereo not given)	-4	7	-17	-4	11	16	.	.
CCOC(=O)CC(NC(=O)C(Cc1ccc(N(CCCl)CCCl)cc1)NC(C)=O)C(=O)OCC (stereo not given)	49	81*	7	14	-15	38	57*	15
CC(C)(C)c1ccc(O)c(N=Cc2c(O)ccc3ccccc23)c1	-8	50*	14	-8	-26	8	18	.
SMILES	Gli-Sufu antag	Mdm2-MdmX inh	Jurkat NFkB inh	697 NFkB inh	KLF5 inh	aSyn UTR inh	Mdm2 MdmX conf	Full FLuc ctr
COc1ccc(CC(C)NC2CCCCCC2)cc1 (stereo not given)	12	3	-14	-13	-20	-24	.	.
CN(C)CCN(CC1CCCN(Cc2ccccc2F)C1)C(=O)Cc1ccccc1F (stereo not given)	.	.	.	.	-5	6	.	.
COC(=O)C1=C(c2cc3ccccc3s2)C[C@@H]2CC[C@H]1N2C(=O)N1CCCCC1	-7	52*	38	-16	.	15	57*	40*
O=C1/C(=C\c2ccccc2)C2OCC=C3CN4CCC56c7ccccc7N1C5C2C3CC46 (stereo not given)	10	71*	19	-12	-11	-39	51*	70*
Cc1ccc(S(=O)(=O)c2nc(-c3ccccc3Cl)oc2N(C)C2CCN(C)CC2)cc1	19	72*	-13	-12	.	.	8	.
Cc1ccc(-c2nc(N(C)C3CCN(C)CC3)c3ccccc3n2)cc1	-8	40	-2	19	-19	-93	.	.
Cc1ccc(C(=O)N[C@@H](C)CN2C3=NC[C@H](Cc4ccccc4)N3C[C@H]2Cc2ccc(O)cc2)cc1Br	11	98*	16	23	.	-15	58*	57*
COc1ccc(OC)c(N2Cc3ccccc3C2=N)c1	37	10	-9	17	-16	-15	.	.
COc1ccc(Oc2cc(NC(=O)c3nn(C)cc3[N+](=O)[O-])cc([N+](=O)[O-])c2)cc1	-3	76*	9	32	-26	-61	96*	46*
O=C(c1ccco1)c1cn(Cc2ccc(Cl)cc2)c2ccccc12	-3	51*	23	8	-41	-27	34	68*
C[C@H]1CC[C@@H]2[C@@H](C)[C@H]3[C@H](C[C@H]4[C@@H]5CC=C6C[C@@H](O[C@@H]7O[C@H](CO)[C@H](O)[C@H](O[C@@H]8O[C@H](CO)[C@@H](O)[C@H](O)[C@H]8O)[C@H]7O[C@@H]7O[C@@H](C)[C@H](O)[C@@H](O)[C@H]7O)CC[C@]6(C)[C@H]5CC[C@]34C)N2C1	-9	60*	-2	-4	-21	47	-11	.
